According to PubChem BioAssay AID1851 (National Center for Advancing Translational Sciences (NCATS), 2009):
“And” between values parts separate entries of the source, which are not always exact repeats. Equal entries are not always repeated. The campaign covered roughly 16,000 compounds. About 2,600 (16%) were called active. Roughly 20% stayed inconclusive and do not appear here. Calls come from the whole dose curve; as a rule, active = well fitted curve in the direction sought with a large enough effect; inconclusive = small, poorly fitted or top-dose-only effect, or effect the other way; inactive = no such curve, though single readings can be large or run the other way. The list is a sample of the results. Square brackets hold non-standard residues; d marks the D form. Peptide text beside a SMILES is read from it.
% is set by controls: 0 for no effect and ±100 for the full control effect.

What follows are compounds tested against Cytochrome P450 2D6 (Homo sapiens) (UniProt P10635) (assay: Cytochrome panel assay with activity outcomes). Conditions: recombinant CYP, pro-luciferin dealkylation, luminescence, p450-cyp2d6; series mostly up to 57.1 µM.
Sequence of Cytochrome P450 2D6 (Homo sapiens) (P10635 whole entry, looked up): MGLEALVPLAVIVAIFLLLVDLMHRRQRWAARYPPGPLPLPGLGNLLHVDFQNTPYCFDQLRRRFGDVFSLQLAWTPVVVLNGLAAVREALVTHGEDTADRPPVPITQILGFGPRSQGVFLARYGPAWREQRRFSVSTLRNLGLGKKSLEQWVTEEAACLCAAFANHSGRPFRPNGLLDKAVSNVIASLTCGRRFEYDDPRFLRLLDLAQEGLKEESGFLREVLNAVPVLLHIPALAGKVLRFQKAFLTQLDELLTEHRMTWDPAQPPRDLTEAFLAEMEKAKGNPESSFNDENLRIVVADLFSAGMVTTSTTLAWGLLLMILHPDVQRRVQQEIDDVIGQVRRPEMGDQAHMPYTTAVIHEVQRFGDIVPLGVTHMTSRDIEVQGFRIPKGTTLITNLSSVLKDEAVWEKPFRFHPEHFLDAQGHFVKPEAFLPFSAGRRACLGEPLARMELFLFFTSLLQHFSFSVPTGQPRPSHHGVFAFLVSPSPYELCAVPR
In the case of `O=C(COC(=O)c1cccnc1Cl)c1ccccc1`, the AC50 is reported as “inactive”. In the case of `O=C(O)CSc1nc2ccccc2[nH]1`, the activity, negative = inhibition is reported as 9.25% [at 11.4 µM] (inactive). In the case of `CC(C)CC(=O)O/N=C1\C(=O)N(c2ccccc2)c2ccccc21`, the AC50 is reported as “inactive”. In the case of `O=C(Nc1ccc2ncccc2c1)Nc1ccc2ncccc2c1`, the activity, negative = inhibition is reported as -10.5% [at 11.4 µM] (inactive). `C(=Nc1cnc2ccccc2c1)c1ccc2ccccc2n1` was tested, and the activity, negative = inhibition was 1.16% [at 11.4 µM] (inactive). For `O=C(Nc1cccnc1)c1ccc(COc2cc(Cl)ccc2Cl)o1`, the AC50 was 15.8 µM (active). `Cc1ccc(Cn2cccc(NC(=O)NCc3ccccc3)c2=O)cc1` was tested, and the AC50 was “inactive”. `O=c1[nH]c2cc(Br)cnc2nc1/C=C(\O)c1ccc(F)cc1` was tested, and the AC50 was “inactive”. `CC1=C(C(N)=O)C(c2ccccn2)n2nc(SCc3ccccc3Cl)nc2N1` (stereo not drawn) was tested, and the AC50 was “inactive”. For `NCc1ccccc1CC(=O)N[C@@H]1C(=O)N2C(C(=O)O)=C(CSc3nnnn3CC(=O)O)CS[C@@H]12`, the AC50 was “inactive”. In the case of `O=C1Nc2cc(Cl)c(Cl)cc2N(O)N1c1ccc(Cl)c(Cl)c1`, the AC50 is reported as “inactive”. With `O=C(CSc1n[nH]c(-c2ccccc2O)n1)N1CCCc2ccccc21` the AC50 was 25.1 µM (active). For `Oc1cccc2ccc(SSc3ccc4cccc(O)c4n3)nc12`, the activity, negative = inhibition was -0.179% [at 11.4 µM] (inactive). `CN(C)c1nc(C#N)nc(N2CCOCC2)n1` was tested, and the AC50 was “inactive”. In the case of `CCCCN1C(=O)CC(Sc2ccccc2C(=O)O)C1=O` (stereo not drawn), the AC50 is reported as “inactive”. For `Cc1ccc(C)n1NC(=O)c1ccccc1`, the AC50 was “inactive”. In the case of `Cc1cc(C)nc(NC(=O)CCCC(=O)O)c1`, the AC50 is reported as “inactive”. For `Cc1ccc(C)c(NC(=O)C2(C)CC3c4ccccc4C2c2ccccc23)c1` (stereo not drawn), the AC50 was 0.2 µM (active). For `COc1ccc(NC(=O)C(F)(F)F)cc1OC`, the AC50 was “inactive”. For `CNCCCC1c2ccccc2C=Cc2ccccc21`, the AC50 was 15.8 µM (active) and 3.98 µM (active). In the case of `CC(N)=NCc1cccc(CN)c1`, the AC50 is reported as “inactive”. With `O=C(c1cccc(F)c1)N1CCC2(CC1)CN(c1ccc(-c3ccccc3)cc1)C2` the AC50 was “inactive”. In the case of `CC(=O)Nc1cccc(N2C(=O)CCC2=O)c1`, the AC50 is reported as “inactive”. For `CC1=NN(c2ccccc2)C(=O)C1C(=O)c1ccc(Cl)cc1` (stereo not drawn), the AC50 was “inactive”. With `COc1ccccc1N1CCN(c2nc(-c3ccccc3)cc(C(F)(F)F)n2)CC1` the AC50 was “inactive”. With `Cc1cccc(-n2c(=O)c3c(n4cnnc24)-c2ccccc2CC32CCCCC2)c1` the AC50 was “inactive”. With `COc1ccc(NC(=O)N2CC3(CCN(C(=O)c4ccco4)CC3)C2)cc1` the AC50 was “inactive”. In the case of `CC1CCN(C(=S)c2ccc(O)cc2)CC1`, the AC50 is reported as “inactive”. `CCN(CC(=O)Nc1ccc([N+](=O)[O-])cc1OC)c1ccccc1` was tested, and the AC50 was 14.1 µM (active). For `CCOC(=O)c1cc(CC)sc1NC(=O)C(c1ccccc1)c1ccccc1`, the AC50 was “inactive”. In the case of `Oc1ccccc1-c1nnc(-c2ccc(C(F)(F)F)cc2)o1`, the AC50 is reported as “inactive”. In the case of `CC(=O)c1cc2c(cc1NC(=O)CCCC(=O)O)OCO2`, the AC50 is reported as “inactive”. `COc1cccc(Nc2ncc3nc(C)c(=O)n(CCC#N)c3n2)c1` was tested, and the AC50 was “inactive”. For `O=C(CSc1nc2ccccc2s1)c1sc2sc3ccccc3[n+]2c1O`, the activity, negative = inhibition was -14.5% [at 11.4 µM] (inactive). With `CN(Cc1ccco1)c1cc(-c2cccnc2)ncn1` the AC50 was “inactive”. `CC1CCCC(C)N1CC(O)COCC1COc2ccccc2O1` (stereo not drawn) was tested, and the AC50 was 1.78 µM (active). For `O=C1C(C2=NC(C(=O)O)C3C(=O)N(c4ccc(Cl)cc4)C(=O)C23)=C(O)c2ccccc21` (stereo not drawn), the AC50 was “inactive”. In the case of `CCNc1ncc2nc(CCc3ccccc3)c(=O)n(CCC#N)c2n1`, the AC50 is reported as 0.158 µM (active). In the case of `N/C(CC(=O)Nc1cc(C(F)(F)F)ccc1Cl)=N\O`, the activity, negative = inhibition is reported as 2.47% [at 11.4 µM] (inactive). In the case of `C#CCSc1nncn1C(=O)/C=C/c1ccccc1`, the AC50 is reported as “inactive”. In the case of `N#Cc1cccc(-c2cc(-n3ccnc3)ncn2)c1`, the AC50 is reported as “inactive”. For `Cc1cc(C)nc(NS(=O)(=O)c2ccc(N)cc2)n1`, the AC50 was “inactive”. In the case of `Cc1ccc(N(CC(N)=O)C2SC(=O)N(Cc3cccc(C(=O)O)c3)C2=O)cc1` (stereo not drawn), the AC50 is reported as “inactive”. With `Cc1cccc(-c2noc(-c3cc4ccccc4oc3=O)n2)c1` the AC50 was “inactive”. With `COCC(=O)N1CCC2(CC1)CCN(C(=O)Nc1ccc(OC)cc1)CC2` the AC50 was “inactive”. `CSCC[C@H](C=O)NC(=O)[C@H](CC(C)C)NC(=O)[C@H](CC(C)C)NC(C)=O` (Ac-Leu-Leu-[dM]-aldehyde) was tested, and the AC50 was “inactive”. `CS[C@@H](CC(=O)O)C(=O)O` was tested, and the activity, negative = inhibition was -10.1% [at 11.4 µM] (inactive). `COc1ccc(N2C(N)=NC(N)=NC2(C)C)cc1` was tested, and the AC50 was 14.1 µM (active). With `CCOC(=O)c1cnc2c(cnn2CC)c1NN=C(C)C` the AC50 was “inactive”. `COc1ccccc1CNc1ccnc(-c2ccccc2OC)n1` was tested, and the AC50 was 1.58 µM (active). With `Cc1noc(C)c1COc1ccc(C(=O)NCC2CCCO2)cc1` (stereo not drawn) the AC50 was “inactive”. For `Cc1nn(CCc2n[nH]c(=S)n2-c2ccc(F)c(Cl)c2)c(C)c1[N+](=O)[O-]`, the AC50 was “inactive”. With `O=S(=O)(O)c1nc2ccccc2n1Cc1ccccc1` the AC50 was “inactive”. In the case of `CC(C)N(CC(=O)O)CC(=O)O`, the activity, negative = inhibition is reported as 12.3% [at 11.4 µM] (inactive). In the case of `COc1cccc(OCc2nnc(SCC(=O)NCc3ccco3)n2C)c1`, the AC50 is reported as “inactive”. With `Clc1ccccc1-c1nc(-n2ccnc2)c2ccccc2n1` the AC50 was 12.6 µM (active). For `C=CC[C@@H]1C=C[C@H](O/N=C\[C@@H](C)[C@H](OCc2ccccc2)C(C)C)[C@H](CO)O1`, the activity, negative = inhibition was -3.33% [at 11.4 µM] (inactive). With `CO/N=C\c1ccc(C(=O)N2[C@H](c3ccc(C)cc3)[C@@H](C)CC[C@H]2C(=O)OC)cc1` the activity, negative = inhibition was 16% [at 11.4 µM] (inactive). `COc1ccc(C(C)(C)C)cc1NC(=O)c1cncc(Br)c1` was tested, and the AC50 was “inactive”. In the case of `CN(C)CCCO[C@H]1[C@@H]2OC(C)(C)O[C@@H]2O[C@@H]1[C@H](O)CO`, the AC50 is reported as “inactive”. `COC(=O)c1ccc(Cl)c(NC(=O)c2ccc(-c3ccccc3)cc2)c1` was tested, and the AC50 was “inactive”. `Cc1c(Cl)cccc1Nc1ccccc1C(=O)O` was tested, and the activity, negative = inhibition was -2.06% [at 25.6 µM] (inactive). `COC(=O)CC1C(=O)NCCN1C(=O)Nc1ccc(Cl)cc1` (stereo not drawn) was tested, and the AC50 was “inactive”. For `Cc1ncc2c(c1O)COP(=O)(O)OC2`, the AC50 was 1 µM (active). With `O=C(O)c1ccccc1-c1ccccc1C(=O)Nc1ccc2c(c1)[nH]c(=O)c1ccccc12` the activity, negative = inhibition was -5.23% [at 11.4 µM] (inactive). With `COc1ccc(CN2C(=O)c3ccccc3C(/C=N\OCc3ccc(F)cc3)C2=O)cc1` (stereo not drawn) the AC50 was “inactive”. With `CCC(=O)NC(NCC1CCCO1)C(Cl)(Cl)Cl` (stereo not drawn) the AC50 was “inactive”. In the case of `CCOc1cccc2cc(C(N)=O)c(=NCc3ccccc3)oc12`, the AC50 is reported as “inactive”. With `CN1CCN(c2nc(-c3cccnc3)nc3ccccc23)CC1` the AC50 was 10 µM (active). `O=C(Oc1ccccc1)N1CCC[C@@]2(CCN(c3ncccn3)C2)C1` was tested, and the AC50 was “inactive”. With `CCC(C)(C)n1nnnc1C(C(C)C)N(CCCO)Cc1cc2cc(C)ccc2[nH]c1=O` (stereo not drawn) the AC50 was “inactive”. `S=c1nc[nH]c2c1ncn2Cc1ccco1` was tested, and the activity, negative = inhibition was 1.42% [at 11.4 µM] (inactive). In the case of `CC(C)N1CCN(c2ccc(OC[C@@H]3CO[C@@](Cn4cncn4)(c4ccc(Cl)cc4Cl)O3)cc2)CC1`, the AC50 is reported as “inactive”. With `COC(=O)[C@@H]1[C@@H](O)[C@]2(O)c3ccccc3O[C@]2(c2ccccc2)[C@H]1c1ccccc1` the activity, negative = inhibition was -3% [at 11.4 µM] (inactive). `Cc1ccc(S(=O)(=O)Oc2ccc(C3C4=C(CCCC4=O)OC4=C3C(=O)CCC4)cc2)cc1` was tested, and the AC50 was 7.94 µM (active). With `Cc1cccc(C2NC(=O)c3c(sc(C)c3C)N2)c1O` (stereo not drawn) the AC50 was “inactive”. `Cc1ccc(-c2nn(C)c(=O)c3ccccc23)cc1CNC(=O)Cn1nc(-c2ccccc2)c2ccccc2c1=O` was tested, and the AC50 was “inactive”. With `COc1ccc(O[C@H]2C=C[C@@H](c3ccccc3)O[C@@H]2CO/N=C(\C)CCN2CCCc3nc(C)c(C)cc32)cc1` the AC50 was 3.16 µM (active). For `O=C(O)c1ccc(S(=O)(=O)N=Nc2c(O)[nH]c3ccccc23)cc1`, the activity, negative = inhibition was 17% [at 11.4 µM] (inactive). In the case of `O=S(=O)(c1ccccc1)N1CCC2(CCCN(c3ncccn3)C2)CC1`, the AC50 is reported as 12.6 µM (active). `Nc1c(S(=O)(=O)O)cc(Nc2cccc(S(N)(=O)=O)c2)c2c1C(=O)c1ccccc1C2=O` was tested, and the activity, negative = inhibition was -9.77% [at 11.4 µM] (inactive). In the case of `N/N=C1/CC(=O)NC(=O)N1`, the activity, negative = inhibition is reported as -6.83% [at 11.4 µM] (inactive). `CC(=O)OC[C@@H]1O[C@@H](O/N=C2/C[C@@H](O)[C@@H](O)[C@@H]3[C@H]4C(=O)N(c5ccc(F)cc5F)C(=O)[C@@H]4CC[C@H]23)[C@H](OC(C)=O)[C@H](OC(C)=O)[C@@H]1OC(C)=O` was tested, and the AC50 was 3.16 µM (active). `COc1ccc(/C=N/NC(=O)c2sccc2OCc2ccc(F)cc2)cc1OC` was tested, and the AC50 was “inactive”. With `COc1ccccc1C(=O)Nc1cc2c(ccc3ccccc32)oc1=O` the AC50 was “inactive”. In the case of `CCOC(=O)N/N=C1/C[C@@H](O)[C@@H](O)[C@@H]2[C@@H]3C(=O)N(Cc4ccc5c(c4)OCO5)C(=O)[C@H]3CC[C@H]12`, the activity, negative = inhibition is reported as -9.22% [at 11.4 µM] (inactive). In the case of `Cc1cccc(CNc2ncncc2-c2cccc(NS(C)(=O)=O)c2)c1`, the AC50 is reported as 20 µM (active). In the case of `CC(C)NC[C@@H](O)COc1ccc(CCOCC2CC2)cc1`, the AC50 is reported as “inactive”. With `CC(C)NC(=O)CC(=O)N/N=C/c1ccc(F)cc1` the AC50 was “inactive”. With `O=C(NCc1ccccc1)C(c1ccncc1)N(C(=O)c1csnn1)C1CC1` (stereo not drawn) the AC50 was “inactive”. For `COc1ccc(-c2nc3cnc(N(C)C)nc3n(Cc3cccs3)c2=O)cc1`, the AC50 was “inactive”. For `Cc1cnc(CNc2nc(-c3cccnc3)nc3ccccc23)cn1`, the AC50 was “inactive”. `COCCNc1nc(-c2ccccc2C)nc2ccccc12` was tested, and the AC50 was “inactive”. `CC1(C)CC2(CC(C)(C(=O)CSc3nc4ccccc4s3)OC2=O)C(=O)O1` (stereo not drawn) was tested, and the AC50 was “inactive”. With `COCC(=O)N1CCC2(CCN(Cc3ccccc3OC)CC2)CC1` the AC50 was 15.8 µM (active). In the case of `Cc1ccc(N=Cc2nc(/C=C/c3cccc([N+](=O)[O-])c3)oc2O)cc1`, the AC50 is reported as “inactive”. `Cc1cc(C(=O)OC2CCOC2=O)c2ccccc2n1` (stereo not drawn) was tested, and the AC50 was “inactive”. For `COc1ccccc1CCn1c(=O)c(-c2ccc(Cl)cc2)nc2cncnc21`, the AC50 was “inactive”.
